Consider ten compounds from PubChem BioAssay (NCATS).

The structures appear in SMILES notation. Several values for one entry are separate records, joined by “and”; a condition that tells them apart may be missing. Equal values may be shown once. Results filed as inconclusive are left out. Unmarked numbers belong to inactive results. The call rests on the fitted dose curve; in most records, active means well fitted curve in the direction sought with a large enough effect; inconclusive means small, poorly fitted or top-dose-only effect, or another doubt; inactive means no such curve, though single readings can be large; an effect the other way counts as inactive or inconclusive.
On the % scale 0 is the no-effect control and ±100 the full control effect.

In the first assay the test system is Tov112D. Description: Primary qHTS to identify gynecologic anti-cancer compounds using libraries of approved drugs and bioactive compounds (AID 1345084). Further: nearly all actives have a fitted effect of over 55% in size. The conditions noted are these: Gynecologic cancer cell panel viability, ATPlite luminescence, 48 h; series mostly up to 57.5 µM; activity change, negative = cytotoxicity: at the top concentration. Put shortly: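 Cytotoxicity screen measuring ATP content by luciferase luminescence. Each compound is applied at five concentrations for 48 h at 37 C with 5% CO2.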
On the technique in general: qHTS replaces the single test concentration by a dilution series.
In the case of `C=C1C2=CC(O)C(C)C1(C)CC/C(C)=C/CCC1(C)OC1C2=O` (stereo not given), the “activity change, negative = cytotoxicity” value was 5.08% [at 38.5 µM].
Regarding `C[C@H]1CN(C[C@H](Cc2ccccc2)C(=O)NCC(=O)O)CC[C@@]1(C)c1cccc(O)c1`, the “activity change, negative = cytotoxicity” value was 9.03%.
For the compound `Cn1c(=O)cc(N2CCCC(N)C2)n(Cc2ccccc2C#N)c1=O` (stereo not given), the “activity change, negative = cytotoxicity” value is 15.5%.
As to `CCC[C@@H]1C[C@@H](C(=O)N[C@@H]([C@H]2O[C@H](SC)[C@H](OP(=O)(O)O)[C@@H](O)[C@H]2O)[C@H](C)Cl)N(C)C1`, the “activity change, negative = cytotoxicity” value is -0.27% [at 25.3 µM].
Still for that read-out and setting: to `COc1cc(/C=C/CO)ccc1O[C@@H]1O[C@H](CO)[C@@H](O)[C@H](O)[C@H]1O` belongs 12.6% [at 38.5 µM]; to `CC1(O)CCC2C(C(=O)O)=COC(OC3OC(CO)C(O)C(O)C3OC(=O)/C=C/c3ccc(O)cc3)C21` (stereo not given), -1.71% [at 25.3 µM]; to `C[C@@H](Nc1cc(NS(=O)(=O)N2CCC2)nc(SCc2cccc(F)c2F)n1)[C@@H](O)CO`, 11.7%.

Tested on in another assay: not listed separately
Briefly: Drug repurposing screens with cells derived from glioblastoma tumor samples (AID 1345199). Further: nearly all actives have a fitted effect of over 40% in size. The note with it: GBM patient neurospheres viability, ATP luminescence, 48 h; at 45.9 µM (top of the series); tumour line B. Put shortly:
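Four patient lines of CD133+ GBM neurospheres were screened at several concentrations; hits were retested in those lines plus three slower-growing GBM lines, using 48-hour treatment and ATP-based viability.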
As to `CC[C@H]1OC(=O)C[C@@H](O)[C@H](C)[C@@H](O[C@@H]2O[C@H](C)[C@@H](O)[C@H](N(C)C)[C@H]2O)[C@@H](CCN2C[C@H](C)C[C@H](C)C2)C[C@@H](C)C(=O)/C=C/C(C)=C/[C@@H]1CO[C@@H]1O[C@H](C)[C@@H](O)[C@@H](OC)[C@H]1OC`, the activity, negative = cell killing is -3.99%.
For `C[C@]12C=CC(=O)C=C1CC[C@@H]1[C@@H]2[C@@H](O)C[C@@]2(C)[C@H]1CC[C@]2(O)C(=O)COC(=O)CCC(=O)O`, the activity, negative = cell killing was -11.2%.
Still for that read-out and setting: to `CCC(=O)NS(=O)(=O)c1ccc(-c2c(-c3ccccc3)noc2C)cc1` belongs 0.0321%; to `CCC[C@@H]1C[C@@H](C(=O)N[C@@H]([C@H]2O[C@H](SC)[C@H](OP(=O)(O)O)[C@@H](O)[C@H]2O)[C@H](C)Cl)N(C)C1`, -3.77% and -8.29%.

The assay is the same for the next values; noted with them: GBM patient neurospheres viability, ATP luminescence, 48 h; at 45.9 µM (top of the series); tumour line D.
Consider `CC[C@H]1OC(=O)C[C@@H](O)[C@H](C)[C@@H](O[C@@H]2O[C@H](C)[C@@H](O)[C@H](N(C)C)[C@H]2O)[C@@H](CCN2C[C@H](C)C[C@H](C)C2)C[C@@H](C)C(=O)/C=C/C(C)=C/[C@@H]1CO[C@@H]1O[C@H](C)[C@@H](O)[C@@H](OC)[C@H]1OC`, for which the activity, negative = cell killing was -15.7%.
Same read-out and setting: with `C[C@]12C=CC(=O)C=C1CC[C@@H]1[C@@H]2[C@@H](O)C[C@@]2(C)[C@H]1CC[C@]2(O)C(=O)COC(=O)CCC(=O)O` the figure was -5.28%; with `CCC(=O)NS(=O)(=O)c1ccc(-c2c(-c3ccccc3)noc2C)cc1`, 8.31%.
Same read-out and setting: to `CCC[C@@H]1C[C@@H](C(=O)N[C@@H]([C@H]2O[C@H](SC)[C@H](OP(=O)(O)O)[C@@H](O)[C@H]2O)[C@H](C)Cl)N(C)C1` belongs -15.4% and -22.6%.
